Source: PubChem BioAssay (NCI)
The panel holds about 83,000 compounds, 20% with a hit somewhere; the sample as a whole holds those more often.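 Results are percent growth after 48 hours of single-concentration exposure. 100 means growth as in untreated cells, lower positive values show inhibition; negative values down to -100 show cell death.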 A number with no mark means an inactive call. Active and inactive are the calls of the source. How the source made its calls: active means growth percent below 10; inactive means the rest.

System: MDA-MB-468 breast
Assay: NCI-60 one-dose screen, 48 h (100 = growth as untreated, 0 = no growth, -100 = all killed)

Work on `S=c1[nH]ccn1-c1c(Cl)cccc1Cl` yielded a growth (10 µM unless noted) of 110%.
`N#Cc1cnc2cc(OC[C@@H](O)CO)c(NC(=O)C3CCCC3)cc2c1Nc1ccc(OCc2cccc(F)c2)c(Cl)c1` was tested, and the growth (10 µM unless noted) was -20.9% (active).
With `CC(C)(O)C1CCCN1C(=O)c1ccccc1I` (stereo unspecified) the growth (10 µM unless noted) was 73%.
For `COc1ccc(F)cc1/C=C/C(=O)/C=C(/C=C/c1cc(F)ccc1OC)OB(F)F`, the growth (10 µM unless noted) was 31.5%.
In the case of `COc1ccc(CNc2c3ccccc3nc3ccccc23)cc1OC`, the growth (10 µM unless noted) was -22.7% (active).
Work on `O=C(CNc1nnc(-c2cccnc2SCc2ccccc2)s1)Nc1nc(Cl)cc(Cl)n1` yielded a growth (10 µM unless noted) of 112%.
`CC(=O)NNC(=S)/N=C\C(C(=O)c1ccccc1)=C(/O)c1ccccc1` gave a growth (10 µM unless noted) of 114%.
`O=C1NC(=O)c2c(CCCSc3nc4ccccc4c(=O)n3CCc3ccccc3)cccc21` showed a growth (10 µM unless noted) of 112%.
For `O=C(CSc1nc(-c2ccccc2)[nH]c1S(=O)(=O)c1ccccc1)NC1CC1`, the growth (10 µM unless noted) was 4.04% (active).
With `Cc1nc(Nc2ccccn2)sc1C(=O)/C=C/c1ccc(Cl)cc1` the growth (10 µM unless noted) was 16.4%.
For `Cc1ccc(-c2cn3cc([N+](=O)[O-])ccc3n2)cc1`, the growth (10 µM unless noted) was 56.3%.
`COc1ccc2c(c1)c(-c1nc(-c3c[nH]c4ncccc34)cs1)cn2CCN` was tested, and the growth (10 µM unless noted) was 1.91% (active).
Work on `O=C(c1cccc(C(=O)c2ccc3c4c(cccc24)C(=O)N(c2ccccc2)C3=O)c1)c1ccc2c3c(cccc13)C(=O)N(c1ccccc1)C2=O` yielded a growth (10 µM unless noted) of 91.3%.
`CN1CCN(C(=O)[C@]23CCC(C)(C)C[C@H]2C2=CC[C@@H]4[C@@]5(C)C/C(=C/c6ccncc6)C(=O)C(C)(C)[C@@H]5CC[C@@]4(C)[C@]2(C)CC3)CC1` gave a growth (10 µM unless noted) of 44.6%.
Work on `COc1ccc(NC(=O)c2ccc(/C=C/C(=O)c3ncc[nH]3)cc2)cc1` yielded a growth (10 µM unless noted) of 44.3%.
For `O=C(CCl)N1c2ccccc2Oc2ccc3ccccc3c21`, the growth (10 µM unless noted) was -72.5% (active).
`O=C(Nc1ccc(-n2cc(-c3ccncc3)c(-c3ccc(O)c(Cl)c3)n2)cc1)c1cc(C(F)(F)F)cc(C(F)(F)F)c1` gave a growth (10 µM unless noted) of 64.9%.
In the case of `CCOC(=O)C(C)(c1ccccc1)c1ccccc1`, the growth (10 µM unless noted) was 109%.
In the case of `COc1ccccc1C(=O)CSc1nc(Nc2ccc(S(N)(=O)=O)cc2)c2ccccc2n1`, the growth (10 µM unless noted) was 99.7%.
With `CN(N)c1nc2sc3c(c2c(=O)[nH]1)CCCC3` the growth (10 µM unless noted) was 113%.
`COC(=O)[C@@]1(C)CC[C@]2(C)CC[C@]3(C)C(=CC(=O)[C@@H]4[C@@]5(C)Cc6c(n(CC#CCN7CCN(C)CC7)c7ccccc67)C(C)(C)[C@@H]5CC[C@]43C)[C@@H]2C1` gave a growth (10 µM unless noted) of 69.1%.
For `CC/C(=C(\CC)c1ccc(OCC[N+](C)(C)C)cc1)c1ccc(OC)cc1`, the growth (10 µM unless noted) was 2.58% (active).
`COc1ccc(Nc2nn3c(C)cc(C)nc3c2C(=O)Nc2ccc(C)cc2)c(OC)c1` showed a growth (10 µM unless noted) of 91.6%.
`COc1ccc(CNc2c3ccccc3nc3ccc(OC)cc23)cc1` was tested, and the growth (10 µM unless noted) was -14.7% (active).
`CCN1C(=O)N(CC)C2Nn3c(s/c(=C4\C(=O)N(C5CCCC5)c5ccccc54)c3=O)=NC21` (stereo unspecified) gave a growth (10 µM unless noted) of 11%.
`CC1(C)OC2C(COC(c3ccccc3)(c3ccccc3)c3ccccc3)OC(c3c[nH]c4c(N)ncnc34)C2O1` (stereo unspecified) was tested, and the growth (10 µM unless noted) was 30%.
For `CCCCCCCCCC[N+](C)(C)C`, the growth (10 µM unless noted) was -31.3% (active).
For `COc1ccc(-c2[nH]ncc2Nc2cc(OC)c(OC)c(OC)c2)cc1`, the growth (10 µM unless noted) was 21.7%.
With `C/C(=N\NC(N)=O)c1c(O)sc(=O)[nH]c1=O` the growth (10 µM unless noted) was 97.4%.
In the case of `C=C(C)[C@@H]1CC[C@]2(CO)CC[C@]3(C)[C@H](CC[C@@H]4[C@@](C)(CCCN)[C@H](C(=C)C)CC[C@]43C)[C@@H]12`, the growth (10 µM unless noted) was -71.4% (active).
`C[C@H]1c2[nH]c3ccccc3c2C[C@H]2C(=O)N(CCCCCCC(=O)NO)CC(=O)N21` was tested, and the growth (10 µM unless noted) was 60.3%.
Work on `CSc1nn(-c2ccccc2)c2ncnc(Oc3ccccc3)c12` yielded a growth (10 µM unless noted) of 88.6%.
In the case of `COc1cccc2c1C(=O)c1c(O)c3c(c(O)c1C2=O)C[C@@](O)(C(=O)CO)C[C@@H]3OC1CC(N)C(O)C(C)O1` (stereo partly specified), the growth (0.0025 µM) was 95.2% and the growth (2.5 µM) was 10.4%.
`CN(C)CCNc1ncc(F)c(-c2cnc3cc(-c4cnn(C)c4)ccn23)n1` showed a growth (0.005 µM) of 103%.
In the case of `CCCCCCCCCCCCCCCc1ccc(Cl)c(O)c1Cl` (tested in a mixture with another compound), the growth (0.25 µM) was 8.94% (active).
Work on `CNC(=O)c1cc(Oc2ccc(CC(=O)Nc3cc(C(C)(C)C)nn3C)cc2)ccn1` yielded a growth (1 µM) of 28.7%.
In the case of `CC(=O)O[C@H]1C(=O)[C@@]2(C)[C@H]([C@H](OC(=O)c3ccccc3)[C@]3(O)C[C@H](OC(=O)[C@H](O)[C@@H](NC(=O)c4ccccc4)c4ccccc4)C(C)=C1C3(C)C)[C@]1(OC(C)=O)CO[C@@H]1C[C@@H]2O`, the growth (2.5 µM) was -25.5% (active) and the growth (5 µM) was -21.9% (active).
In the case of `CC1(C)OB(c2ccc(Cn3cc(F)c(=O)[nH]c3=O)cc2)OC1(C)C`, the growth (50 µM) was 13%.
For `O=c1[nH]cc(F)c(=O)[nH]1`, the growth (50 µM) was 58.6%.
